# Data: PubChem BioAssay AID2253 (Southern Research Specialized Biocontainment Screening …, 2010)
# In all, about 2,200 compounds went through this assay and about 1,300 (59%) were called active. No rule for the calls is given here. The set was probably picked from earlier hits. Only a sample is shown. Results with a measured potency or affinity are listed apart.
# Experiment: THP-1 cell cytotoxicity, dose response, cytotoxicity control for Salmonella PhoP regulon inhibitors, S. typhimurium screen hits (AID 2253)
# Conditions: THP-1 viability, CellTiter-Glo luminescence, 72 h; series mostly up to 50 µM
row,SMILES,outcome
1,CCOCCCNC(=S)Nc1cc(C)cc(C)c1,inactive
2,COCCSc1ccccc1C(=O)NCC1CCCO1 (centres undefined),inactive
3,COc1cccc(-c2nc(-c3ccc(Br)o3)no2)c1,inactive
4,COCCNC(=S)N(Cc1cccnc1)Cc1ccc(OC)c(OC)c1,inactive
5,CC1=C(C(=O)Nc2cccnc2)C(c2ccccn2)n2nnnc2N1 (centres undefined),inactive
6,CCOC(=O)C1=C(C)NC(=O)NC1c1ccsc1 (centres undefined),inactive
7,CN1C(=O)CC(P(=O)(c2ccccc2)c2ccccc2)N(C)C1=O (centres undefined),inactive
8,Cc1cn([C@H]2C[C@H](N=[N+]=[N-])[C@@H](CO)O2)c(=O)[nH]c1=O,inactive
9,COc1nsnc1NS(=O)(=O)c1ccc(NC(=S)NC(=O)c2ccncc2)cc1,inactive
10,C#CC(C)(CC)NC(=O)c1cc(OC)c(OC)c(OC)c1 (centres undefined),inactive
11,CCn1nnc(-c2ccccc2NS(=O)(=O)c2ccc(S(=O)(=O)N3CCCCCC3)cc2)n1,inactive
12,Cc1nc(CC(=O)c2ccc(O)cc2O)cs1,inactive
13,CC(=O)Nc1nc(-c2ccc(Cl)cc2)nc(C)c1C(C)=O,inactive
14,OCCNc1ccc(Cl)cc1,inactive
15,C#CCOc1c(Cl)cc(/C=N/O)cc1OC,inactive
16,CC(C(=O)NC1C=CS(=O)(=O)C1)N1C(=O)/C(=C/c2ccc(Cl)cc2)SC1=S (centres undefined),inactive
17,COc1cc(C)c(Cc2cnc(N)nc2N)cc1OC,inactive
18,CCn1cc(C(=O)O)c(=O)c2cc(Br)ccc21,inactive
19,COc1ccc(NC(=O)CSc2nccn2-c2ccccc2)cc1,inactive
20,Cc1ccc(OCc2nnc(SCC(=O)Nc3ccc4c(c3)OCO4)n2C)cc1,inactive
21,Cc1cc(C)c(C#N)c(SCC(O)CS(=O)(=O)Cc2ccccc2)n1 (centres undefined),inactive
22,CCn1c(Cc2c(C)[nH]c3ccccc23)n[nH]c1=S,inactive
23,O=C1CSc2ccccc2N1Cc1ccc(F)cc1,inactive
24,COc1cc(C2SCC(=O)N2c2nnc(C34CC5CC(CC(C5)C3)C4)s2)cc(OC)c1OC (centres undefined),inactive
25,C/C(=C\c1ccco1)C1Nc2cccc3cccc(c23)N1,inactive

row,SMILES,outcome
1,CN1CCN(C(c2cccc(C(F)(F)F)c2)c2nnnn2C(C)(C)C)CC1 (centres undefined),inactive
2,O=C(O)c1cc(O)c2c(c1)[C@@H]([C@H]1c3cc(C(=O)O)cc(O)c3C(=O)c3c(O[C@@H]4O[C@H](CO)[C@@H](O)[C@H](O)[C@H]4O)cccc31)c1cccc(OC3O[C@H](CO)[C@@H](O)[C@H](O)[C@H]3O)c1C2=O (some centres undefined),inactive
3,CN1CCN(c2c(F)cc3c(=O)c(C(=O)O)cn4c3c2OCN4C)CC1,inactive
4,COc1ccc(-n2c(=O)c3ccccc3n(CC(=O)Nc3cc(C)on3)c2=O)cc1OC,inactive
5,CCn1cc(C(=O)O)c(=O)c2cc(F)c(N3CCN(C(=S)NC(=O)c4ccc(F)c(F)c4)CC3)cc21,inactive
6,COc1ccccc1CC1(C)NC(=O)N(CC(=O)N2CC(C)OC(C)C2)C1=O (centres undefined),inactive
7,CCn1nc(C(=O)O)c(=O)c2cc3c(cc21)OCO3,inactive
8,Cc1snc(S(=O)(=O)/C(C#N)=N\Nc2ccccc2)c1C#N,inactive
9,COc1ccc(N2C(=O)[C@@H]3[C@H](C2=O)[C@H]2c4ccccc4C=CN2[C@@H]3C(=O)Nc2ccccc2)cc1,inactive
10,CCC(CC)C(=O)Nc1cccc(C(=O)N2CCCC2)c1,inactive
11,O=C(c1ccccc1)N1CCSC1=S,inactive
12,CC(C)NC(=O)/C(=N\O)c1ccccc1,inactive
13,CC(CN1CCOCC1)C(=O)c1ccccc1 (centres undefined),inactive
14,Cc1cc(C(C)c2ccccc2)c(O)c(CN2CCOCC2)c1C (centres undefined),inactive
15,CCCCCOc1ccc(NC(=O)C(=O)NCCC2=CCCCC2)cc1,inactive
16,O=C(CSc1nncs1)Nc1ccc2c(c1)OCCO2,inactive
17,CC(O)CNc1cc(N)c([N+](=O)[O-])cc1[N+](=O)[O-] (centres undefined),inactive
18,CCNC(=O)COC(=O)CCC(=O)c1cccs1,inactive
19,COCCNS(=O)(=O)c1cccn1-c1ncc(C(F)(F)F)cc1Cl,inactive
20,Cc1cc(C)cc(-n2nc(C)cc2N)c1,inactive
21,CCOC(=O)CN1C(=O)C(C)(C)Oc2ccc(C(=O)Nc3ccccc3OC)cc21,inactive
22,Cc1cccc(NC(=O)CCC(=O)OCc2ccc(Br)cc2)c1,inactive
23,O=C(O)C1CCC(N2C(=O)C3CCCCC3C2=O)CC1 (centres undefined),inactive
24,Cc1ccccc1-n1nc(-c2ccc(N)cc2)cc1N,inactive
25,COC(=O)c1ccc(CSc2nnnn2-c2ccccc2)o1,inactive

row,SMILES,outcome
1,CC(=O)c1cccc(NC(=O)Nc2cc3sccc3n2C)c1,inactive
2,O=C(NCc1ccccn1)Nc1cccc(Cl)c1,inactive
3,O=C(CSCc1ccccc1)Nc1ccc2c(c1)OCO2,inactive
4,CC(=O)c1cccc(NC(=O)Nc2cccs2)c1,inactive
5,Cc1cc(CNC(=O)Nc2ccc3c(c2)OCO3)nn1C,inactive
6,CN(C)C(CNC(=O)Nc1cccc(Cl)c1)c1cccnc1 (centres undefined),inactive
7,Cc1ccccc1CS(=O)(=O)c1snnc1C,inactive
8,CCOC(=O)c1cnc2ccc(OC)cc2c1Nc1ccc2c(c1)OCCO2,inactive
9,CCOC(=O)c1cnc2ccccc2c1Nc1ccc2c(c1)OCCO2,inactive
10,Cc1cc(Nc2ccccc2F)n2ncnc2n1,inactive
11,N/C(=N\OC(=O)Nc1ccc(Cl)cc1)c1ncc(C(F)(F)F)cc1Cl,inactive
12,Cc1nn(-c2ncc(C(F)(F)F)cc2Cl)c(=O)n1-c1cccc(Cl)c1,inactive
13,CCCCNC(=O)OC1CCS(=O)(=O)C1 (centres undefined),inactive
14,Cc1ccc2nc(-c3ccc(Br)o3)oc(=O)c2c1,inactive
15,COC(=O)C1=C(C)N(C)C(=O)/C1=C\c1ccco1,inactive
16,C=CC1=C(C(=O)O)N2C(=O)[C@@H](NC(=O)/C(=N\O)c3csc(N)n3)[C@H]2SC1 (stereo in doubt),inactive
17,O=C1CC(SCc2nc3ccccc3[nH]2)C(=O)N1c1ccc(Cl)cc1 (centres undefined),inactive
18,O=C(NC1CCCCC1)C(c1ccncc1)N(CC1CCCO1)C(=O)C(F)(F)F (centres undefined),inactive
19,O=C(Nc1ccc(Cl)cc1)N1CC=CCC1,inactive
20,Cn1cccc1CC(=O)NNC(=S)Nc1ccc(Cl)cc1,inactive
21,CCC(CC)c1nnc(NC(=O)Oc2ccccc2)s1,inactive
22,CCN(CC(=O)N1CCN(Cc2ccccc2)CC1)S(=O)(=O)c1ccc(F)cc1,inactive
23,Cc1ccccc1NC(=O)Nc1cccs1,inactive
24,S=C(Nc1ccc2snnc2c1)N1CCN(c2ccccn2)CC1,inactive
